“And” between values parts separate entries of the source, which are not always exact repeats. Equal entries are not always repeated.
What was measured:
[1] = biological target: Death-associated protein kinase 1 (Homo sapiens) (UniProt P53355); details: at 1 µM;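 further: each value is a mean inhibition figure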
[2] = biological target: T1, Serine/threonine-protein kinase DCLK2 (Homo sapiens) (UniProt Q8N568); details: at 0.1 µM
T1 sequence (whole entry): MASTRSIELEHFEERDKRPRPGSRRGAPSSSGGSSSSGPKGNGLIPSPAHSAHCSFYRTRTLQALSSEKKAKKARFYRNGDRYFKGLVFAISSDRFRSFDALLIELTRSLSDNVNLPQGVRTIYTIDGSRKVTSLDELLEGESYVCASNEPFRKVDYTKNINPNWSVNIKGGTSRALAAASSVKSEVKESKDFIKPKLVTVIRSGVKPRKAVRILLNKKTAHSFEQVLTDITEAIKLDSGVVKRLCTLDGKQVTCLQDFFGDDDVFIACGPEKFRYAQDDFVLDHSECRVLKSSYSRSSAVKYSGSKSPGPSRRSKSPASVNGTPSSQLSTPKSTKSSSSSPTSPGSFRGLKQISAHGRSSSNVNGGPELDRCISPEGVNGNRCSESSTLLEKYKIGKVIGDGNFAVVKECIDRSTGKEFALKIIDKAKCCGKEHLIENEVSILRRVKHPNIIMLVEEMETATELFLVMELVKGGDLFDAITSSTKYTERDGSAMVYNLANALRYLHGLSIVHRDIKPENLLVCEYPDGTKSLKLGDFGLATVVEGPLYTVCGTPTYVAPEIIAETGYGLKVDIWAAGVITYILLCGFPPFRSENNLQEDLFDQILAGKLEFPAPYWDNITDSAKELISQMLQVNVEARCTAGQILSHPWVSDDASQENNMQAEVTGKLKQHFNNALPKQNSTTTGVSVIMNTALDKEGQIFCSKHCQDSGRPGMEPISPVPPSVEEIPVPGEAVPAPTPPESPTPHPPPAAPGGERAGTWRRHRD

[3] = biological target: T1, Serine/threonine-protein kinase DCLK2 (Homo sapiens); details: at 1 µM
[4] = biological target: MAP kinase-activated protein kinase 2 (Homo sapiens) (UniProt P49137); details: at 0.1 µM
Chain of MAP kinase-activated protein kinase 2 (Homo sapiens) (P49137 whole entry, looked up): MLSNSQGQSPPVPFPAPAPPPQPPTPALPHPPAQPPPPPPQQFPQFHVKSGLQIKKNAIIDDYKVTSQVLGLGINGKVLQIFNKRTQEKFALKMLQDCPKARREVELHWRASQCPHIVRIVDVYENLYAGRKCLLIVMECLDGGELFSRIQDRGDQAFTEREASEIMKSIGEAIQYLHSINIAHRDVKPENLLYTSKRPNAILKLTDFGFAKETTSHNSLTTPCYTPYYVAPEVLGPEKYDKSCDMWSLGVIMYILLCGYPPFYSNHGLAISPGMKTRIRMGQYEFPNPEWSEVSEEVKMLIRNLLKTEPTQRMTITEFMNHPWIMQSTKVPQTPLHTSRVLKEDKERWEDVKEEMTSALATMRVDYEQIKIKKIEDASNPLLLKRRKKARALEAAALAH

[5] = biological target: MAP kinase-activated protein kinase 2 (Homo sapiens) (UniProt P49137); details: at 1 µM
[6] = biological target: MAP kinase-activated protein kinase 3 (Homo sapiens) (UniProt Q16644); details: at 0.1 µM
Chain of MAP kinase-activated protein kinase 3 (Homo sapiens) (Q16644 whole entry, looked up): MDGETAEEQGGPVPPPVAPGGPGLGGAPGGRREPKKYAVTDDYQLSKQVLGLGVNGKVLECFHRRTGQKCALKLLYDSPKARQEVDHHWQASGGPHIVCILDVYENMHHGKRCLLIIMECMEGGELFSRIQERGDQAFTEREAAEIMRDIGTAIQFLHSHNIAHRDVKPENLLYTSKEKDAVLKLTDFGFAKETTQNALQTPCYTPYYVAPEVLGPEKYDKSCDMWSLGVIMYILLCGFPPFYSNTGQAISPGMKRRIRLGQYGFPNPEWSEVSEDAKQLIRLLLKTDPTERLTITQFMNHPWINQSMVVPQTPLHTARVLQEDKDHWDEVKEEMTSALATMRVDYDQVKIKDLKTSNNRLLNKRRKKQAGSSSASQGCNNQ

[7] = biological target: MAP kinase-activated protein kinase 3 (Homo sapiens) (UniProt Q16644); details: at 1 µM
[8] = biological target: Serine/threonine-protein kinase MARK1 (Homo sapiens) (UniProt Q9P0L2); details: at 0.1 µM
Chain of Serine/threonine-protein kinase MARK1 (Homo sapiens) (Q9P0L2 whole entry, looked up): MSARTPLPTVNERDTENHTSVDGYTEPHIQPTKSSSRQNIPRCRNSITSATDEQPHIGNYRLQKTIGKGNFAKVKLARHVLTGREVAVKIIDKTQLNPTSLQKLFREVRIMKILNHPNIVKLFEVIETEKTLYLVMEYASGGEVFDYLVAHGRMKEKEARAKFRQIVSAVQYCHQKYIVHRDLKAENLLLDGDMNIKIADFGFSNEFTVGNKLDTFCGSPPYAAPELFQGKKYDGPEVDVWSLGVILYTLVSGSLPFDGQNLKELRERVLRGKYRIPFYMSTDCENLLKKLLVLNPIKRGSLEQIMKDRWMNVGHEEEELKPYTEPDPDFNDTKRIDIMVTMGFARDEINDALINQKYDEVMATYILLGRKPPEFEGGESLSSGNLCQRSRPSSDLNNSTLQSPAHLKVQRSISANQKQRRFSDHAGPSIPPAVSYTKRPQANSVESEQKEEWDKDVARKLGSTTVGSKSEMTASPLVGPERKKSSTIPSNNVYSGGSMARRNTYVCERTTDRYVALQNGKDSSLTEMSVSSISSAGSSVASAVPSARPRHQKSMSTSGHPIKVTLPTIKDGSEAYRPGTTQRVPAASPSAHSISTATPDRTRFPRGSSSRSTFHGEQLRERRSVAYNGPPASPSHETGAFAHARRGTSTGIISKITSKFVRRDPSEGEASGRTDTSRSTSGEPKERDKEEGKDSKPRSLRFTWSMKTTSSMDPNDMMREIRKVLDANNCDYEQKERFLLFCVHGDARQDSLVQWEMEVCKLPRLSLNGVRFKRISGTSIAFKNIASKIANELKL

[9] = biological target: Serine/threonine-protein kinase MARK1 (Homo sapiens) (UniProt Q9P0L2); details: at 1 µM
[10] = biological target: MAP/microtubule affinity-regulating kinase 3 (Homo sapiens) (UniProt P27448); details: at 0.1 µM;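 further: mean percent inhibition of MARK3 kinase activity, measured within the GSK PKIS screening panel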
Chain of MAP/microtubule affinity-regulating kinase 3 (Homo sapiens) (P27448 whole entry, looked up): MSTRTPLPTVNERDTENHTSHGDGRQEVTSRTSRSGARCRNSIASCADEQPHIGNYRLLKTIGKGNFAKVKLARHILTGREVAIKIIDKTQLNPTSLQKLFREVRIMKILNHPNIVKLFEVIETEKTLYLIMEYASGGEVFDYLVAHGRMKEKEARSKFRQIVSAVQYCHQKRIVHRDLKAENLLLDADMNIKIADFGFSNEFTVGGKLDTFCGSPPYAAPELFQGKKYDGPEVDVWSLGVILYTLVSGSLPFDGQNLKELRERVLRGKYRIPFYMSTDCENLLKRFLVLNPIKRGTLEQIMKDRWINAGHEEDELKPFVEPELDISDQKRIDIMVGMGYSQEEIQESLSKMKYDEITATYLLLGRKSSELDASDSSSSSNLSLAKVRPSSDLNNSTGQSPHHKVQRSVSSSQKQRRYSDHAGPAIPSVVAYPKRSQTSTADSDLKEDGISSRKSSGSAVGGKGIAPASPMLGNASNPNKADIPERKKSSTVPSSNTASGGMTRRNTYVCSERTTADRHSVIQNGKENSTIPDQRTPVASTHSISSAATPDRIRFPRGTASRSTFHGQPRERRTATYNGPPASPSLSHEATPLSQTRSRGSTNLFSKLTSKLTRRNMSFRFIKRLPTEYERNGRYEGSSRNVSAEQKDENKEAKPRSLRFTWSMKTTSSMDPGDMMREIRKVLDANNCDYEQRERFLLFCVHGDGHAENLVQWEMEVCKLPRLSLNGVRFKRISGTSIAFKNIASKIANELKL

Chain of Death-associated protein kinase 1 (Homo sapiens) (P53355 whole entry, looked up): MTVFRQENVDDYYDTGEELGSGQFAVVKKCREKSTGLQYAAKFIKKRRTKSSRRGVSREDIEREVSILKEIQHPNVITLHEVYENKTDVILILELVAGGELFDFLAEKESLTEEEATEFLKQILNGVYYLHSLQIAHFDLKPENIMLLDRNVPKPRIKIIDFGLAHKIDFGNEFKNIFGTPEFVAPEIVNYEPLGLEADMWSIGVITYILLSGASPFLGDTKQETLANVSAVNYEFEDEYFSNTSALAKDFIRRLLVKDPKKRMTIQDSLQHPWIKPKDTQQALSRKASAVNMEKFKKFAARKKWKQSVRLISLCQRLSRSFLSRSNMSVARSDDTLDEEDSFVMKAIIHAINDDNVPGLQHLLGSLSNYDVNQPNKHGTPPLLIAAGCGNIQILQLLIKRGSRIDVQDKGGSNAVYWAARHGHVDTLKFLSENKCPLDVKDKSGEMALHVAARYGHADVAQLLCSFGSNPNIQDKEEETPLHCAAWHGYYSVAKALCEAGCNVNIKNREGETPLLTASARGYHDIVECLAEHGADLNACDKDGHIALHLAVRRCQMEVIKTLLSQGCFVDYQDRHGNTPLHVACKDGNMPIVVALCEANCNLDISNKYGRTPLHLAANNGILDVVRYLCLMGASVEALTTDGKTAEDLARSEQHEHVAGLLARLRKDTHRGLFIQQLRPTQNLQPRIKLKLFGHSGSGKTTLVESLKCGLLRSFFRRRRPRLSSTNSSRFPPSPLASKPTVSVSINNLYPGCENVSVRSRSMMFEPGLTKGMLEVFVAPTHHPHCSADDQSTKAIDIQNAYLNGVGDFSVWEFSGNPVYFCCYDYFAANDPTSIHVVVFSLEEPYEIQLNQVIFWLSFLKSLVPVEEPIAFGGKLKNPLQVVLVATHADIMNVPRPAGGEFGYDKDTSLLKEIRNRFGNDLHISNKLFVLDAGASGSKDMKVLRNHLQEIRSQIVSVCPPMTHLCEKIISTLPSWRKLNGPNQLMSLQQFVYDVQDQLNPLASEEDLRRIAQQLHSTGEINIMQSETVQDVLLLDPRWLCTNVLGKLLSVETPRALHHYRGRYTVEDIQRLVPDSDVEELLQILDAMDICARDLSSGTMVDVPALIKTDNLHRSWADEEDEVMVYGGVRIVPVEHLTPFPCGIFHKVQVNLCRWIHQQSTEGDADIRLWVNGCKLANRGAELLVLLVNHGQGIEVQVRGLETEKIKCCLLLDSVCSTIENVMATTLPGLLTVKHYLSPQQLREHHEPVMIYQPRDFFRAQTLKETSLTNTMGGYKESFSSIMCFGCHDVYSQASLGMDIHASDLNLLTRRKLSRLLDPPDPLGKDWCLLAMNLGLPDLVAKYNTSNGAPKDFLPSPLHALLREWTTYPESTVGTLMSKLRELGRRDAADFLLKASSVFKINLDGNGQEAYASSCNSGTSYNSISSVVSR

Structure (SMILES)	inhibition [1]	inhibition [2]	inhibition [3]	inhibition [4]	inhibition [5]	inhibition [6]	inhibition [7]	inhibition [8]	inhibition [9]	inhibition [10]
CN(c1ccc(NC(=O)NCCN2CCOCC2)cc1)c1ccnc(Nc2ccc(CS(C)(=O)=O)cc2)n1	4.97%	0.85%	0.61%	1.97%	2.7%	2.92%	3.83%	2.9%	7.21%	2.81%
CN1CCN(Cc2ccc(-c3cc4ncnc(Nc5ccc(OCc6cccc(F)c6)c(Cl)c5)c4s3)o2)CC1	8.26% and 8.39%	-1.96% and 1.28%	-0.55% and 0.13%	3.34% and 2.08%	3.32% and 2.11%	10.6% and 4.26%	13% and 4.01%	2.62% and 3.44%	6.17% and 6%	1.67% and 1.64%
NS(=O)(=O)c1cccc(N/C=C2\C(=O)Nc3ccccc32)c1	12.5%	0.84%	2.32%	4.22%	4.45%	11.3%	12.1%	6.31%	24.4%	5.23%
NC(=O)c1ccc2c(-c3ccnc(NCCCO)n3)c(-c3ccc(F)cc3)nn2c1	15.1%	1.81%	1.24%	5.03%	5.02%	39.7%	43.4%	4.33%	4.69%	4.33%
Cc1cc(O)cc(C)c1/C=C/c1cncc(C(=O)OC(C)(C)C)c1	1.3%	4.19%	6.15%	1.72%	1%	1.97%	2.47%	2.3%	2.93%	2.5%
CS(=O)(=O)CCNCc1ccc(-c2ccc3ncnc(Nc4ccc(OCc5cccc(C(F)(F)F)c5)cc4)c3c2)o1	5.63%	0.29%	1.78%	3.06%	3.74%	5.88%	8.3%	0.99%	3.78%	0.32%
CC(C)c1ccc(-c2cc(-c3c[nH]nc3-c3ccccn3)ccn2)cc1	-0.6%	0.39%	-0.35%	0.58%	-0.11%	0.63%	6.51%	1.23%	1.49%	-3.53%
CCn1c(-c2nonc2N)nc2cncc(C(=O)NCCNC)c21	0.19%	1.52%	1.62%	2.34%	1.53%	3.52%	3.94%	1.84%	14.9%	1.81%
CNC(=O)c1sc(-n2cnc3cc(OC)c(OC)cc32)cc1OCc1ccccc1C(F)(F)F	3%	0.25%	2.29%	1.17%	1.2%	3.3%	2.78%	2.03%	4.3%	0.78%
Nc1nccc(-c2c(-c3ccc(F)cc3)ncn2C2CCNCC2)n1	-3.07% and -0.77%	1.18% and 0.52%	-2.79% and 3.76%	-1.56% and -0.23%	-1.96% and -0.84%	27.6% and 29.5%	34.1% and 34.6%	-0.83% and 1.71%	-0.5% and 1.51%	-0.05% and -0.2%
COC(=O)Nc1nc2ccc(Oc3ccc(NC(=O)Nc4cc(C(F)(F)F)ccc4F)cc3)cc2s1	-1.22%	-1.5%	-7.94%	0.26%	-0.42%	7.74%	20.3%	0.76%	0.29%	0.41%
COc1cc(N2CCN(C(C)C)CC2)ccc1Nc1nc(Nc2cccc3ncccc23)c2cc[nH]c2n1	-1.59%	-1.36%	-0.27%	-0.17%	-0.87%	-0.09%	0.19%	0.48%	2.18%	0.2%
NS(=O)(=O)c1ccc(N/N=C2\C(=O)Nc3ccc(C(=O)NCc4ccncc4)cc32)cc1	4.92%	3.49%	0.04%	2.73%	3.71%	4.05%	2.16%	7.5%	40.7%	4.2%
CNC(=O)c1cncc(/C=C/c2ccccc2C)c1	7.67%	0.83%	0.28%	1.99%	2.51%	3.43%	3.22%	2.55%	7.06%	3.94%
CC1=C(C(=O)Nc2ccc3[nH]ncc3c2)C(c2ccc(F)cc2)N=C(c2ccc(C(F)(F)F)nc2)N1 (stereo not given)	0.67%	-2.05%	4.18%	1.36%	0.33%	1.46%	3.59%	1.66%	4.38%	1.04%
COc1cc2c(cc1Nc1nc(Nc3cccc(F)c3C(N)=O)c3cc[nH]c3n1)N(C(=O)CN1CCN(C(C)C)CC1)CC2	5.15%	4.68%	1.43%	1.04%	2.85%	3.25%	5.17%	1.44%	3.35%	3.73%

Structure (SMILES)	inhibition [1]	inhibition [2]	inhibition [3]	inhibition [4]	inhibition [5]	inhibition [6]	inhibition [7]	inhibition [8]	inhibition [9]	inhibition [10]
COc1cc(N2CCN(C(C)C)CC2)ccc1Nc1nc(Nc2cccc(F)c2C(=O)O)c2cc[nH]c2n1	2.32%	0.91%	1.63%	2.14%	1.32%	4.39%	4.68%	3.19%	8.61%	4.95%
COc1ccc2ncn(-c3cc(O[C@H](C)c4ccccc4C(F)(F)F)c(C(N)=O)s3)c2c1	-2.31%	-0.78%	-1.64%	-0.39%	-0.49%	-0.9%	-0.93%	0.76%	5.8%	-0.92%
O=C(Nc1n[nH]c2nnc(-c3cccnc3)cc12)C1CC1	-2.01%	-0.69%	-0.41%	-0.72%	-0.2%	0.08%	-0.37%	-0.14%	0.29%	0.23%
CS(=O)(=O)Nc1ccc(-c2ccc3c(NC(=O)C4CC4)n[nH]c3c2)cc1	4.64%	1.42%	1.42%	1.53%	1.14%	3.27%	3.44%	2.32%	2.73%	3.47%
Cc1c2ccc(N(C)c3ccnc(Nc4cccc(S(N)(=O)=O)c4)n3)cc2nn1C	3.66%	-2.02%	-1.83%	2.01%	1.4%	3.68%	4.05%	4.13%	7.61%	5.31%
CN(C)CCNC(=O)Nc1ccc(N(C)c2ccnc(Nc3ccc(CS(C)(=O)=O)cc3)n2)cc1	4.89%	2.39%	1.2%	1.53%	1.45%	2.22%	2.99%	4.47%	9.32%	6.51%
O=C1Nc2ccccc2/C1=C1\CCc2cc(O)ccc21	-2.93%	2.55%	0.84%	-0.94%	-0.15%	-1.04%	-1.15%	8.64%	33.8%	7.19%
CC1=C(C(=O)Nc2ccc3[nH]nc(C)c3c2)C(c2ccc(C(F)(F)F)cc2)CC(=O)N1 (stereo not given)	4.3%	1.35%	0.55%	1.67%	0.92%	0.91%	3.08%	1.38%	3.89%	-1.82%
Cn1c(-c2nonc2N)nc2cnccc21	2.42%	0%	5.3%	1.66%	1.06%	3.29%	2.75%	3.2%	7.22%	0.25%
CN1CCC(C(=O)Nc2n[nH]c3nc(-c4ccc(O)cc4)c(Br)cc23)CC1	2.5% and 1.28%	-1.57% and -0.96%	5.44% and 10.2%	1.56% and -0.15%	1.12%	2.88% and 0.82%	2.79% and 1.9%	3.54% and -0.23%	8.58% and 1.5%	-0.22% and -0.59%
CC1(C)CC(n2cnc(-c3ccc(F)cc3)c2-c2ccnc(N)n2)CC(C)(C)N1	-7.03%	2.01%	-7.74%	-2.49%	-2.73%	21.4%	26.4%	1.88%	0.57%	1.34%
Fc1ccc(Nc2nccc(-c3c(-c4ccc(C(F)(F)F)cc4)nn4ncccc34)n2)cc1F	4.85%	1.36%	0.53%	1.35%	0.53%	1.82%	4.65%	3.43%	4.46%	3.28%
NS(=O)(=O)c1ccc(N/N=C2\C(=O)Nc3cccc(CCc4ccncc4)c32)cc1	-1.65%	-0.47%	-0.08%	-0.02%	-0.84%	0.82%	0.37%	2.29%	5.9%	1.2%
CCS(=O)(=O)c1ccc(OC)c(Nc2ncc(-c3cccc(F)c3)o2)c1	7%	1.71%	1.48%	2.52%	3.2%	7.02%	7.04%	1.75%	4.44%	3.77%
COc1cc(Nc2ncc(-c3ccccc3)o2)cc(OC)c1	-0.73%	1.65%	1.7%	2.4%	1.2%	3.76%	3.61%	1.26%	4.72%	3.35%
